{"source": "PubChem BioAssay AID463173", "about": "(ICCB-Longwood Screening Facility, Harvard Medical School, 2010)", "note": "The campaign covered roughly 52,000 compounds. About 4,300 (8.3%) were called active. No stated cut-off is given here; in the data, active means survival mostly below about 52% (no sharp cut-off); inactive means mostly above about 56%. Only a selection was taken, and actives are over-represented in it overall."}
{"system": "DeltatarO mutant", "test": "growth inhibition of S. aureus wild type versus tarO mutant, primary screen, teichoic acid synthesis inhibitors, RN4220, OD600 (AID 463173)", "details": "OD600, 18 h, stronger effect = lower value, screened at 18.75 µg/mL (by protocol)"}
{"molecule": "COc1cc(C(CC(=O)Nc2ccc(Br)cn2)N2Cc3ccccc3C2=O)cc(OC)c1OC", "note": "(stereo unspecified)", "survival": "78% (inactive)"}
{"molecule": "O=c1oc2ccccc2cc1-c1cn2cc(Cc3ccc(Cl)cc3)sc2n1", "survival": "84% (inactive)"}
{"molecule": "O=C(CSc1nc2c(oc3ccccc32)c(=O)n1-c1ccccc1)Nc1ccc(F)c(Cl)c1", "survival": "86% (inactive)"}
{"molecule": "CCOc1ccc(CCNC(=O)Cn2nnc(-c3ccc(C(F)(F)F)cc3)n2)cc1OCC", "survival": "82% (inactive)"}
{"molecule": "COc1ccccc1-c1noc(-c2ccc(NCc3ccco3)c([N+](=O)[O-])c2)n1", "survival": "97% (inactive)"}
{"molecule": "CC(C)Cn1c(=O)c2ccccc2n2c(-c3ccc(Br)cc3)nnc12", "survival": "94% (inactive)"}
{"molecule": "Cn1nc(C(=O)NCc2ccc(Cl)cc2)c2c1-c1ccccc1SC2", "survival": "78% (inactive)"}
{"molecule": "CCOC(=O)c1c(C)oc2nc(C)nc(NCCc3ccc(OC)c(OC)c3)c12", "survival": "94% (inactive)"}
{"molecule": "COc1ccc(NC(=O)Cc2noc3ccc(C)cc23)cc1Cl", "survival": "56% (active)"}
{"molecule": "COc1ccc2oc(=O)c(C(=O)N3CCC(C(N)=O)CC3)cc2c1", "survival": "79% (inactive)"}
{"molecule": "CCOC(=O)c1c(C)n(C2CCCCC2)c2ccc(OCC(N)=O)cc12", "survival": "69% (inactive)"}
{"molecule": "Cc1nc(-n2nc(C)c(CCC(C)C)c2C)sc1C(=O)Nc1ccc(Br)cc1", "survival": "50% (inactive)"}
{"molecule": "CNC(=O)COc1ccc(NC(=O)c2ccc(-c3nn(C)c(=O)c4ccccc34)cc2)cc1", "survival": "75% (inactive)"}
{"molecule": "O=c1c2ccccc2n(Cc2ccccc2Cl)c(=O)n1CCc1ccccc1", "survival": "60% (inactive)"}
{"molecule": "CCOc1cccc(C2Oc3nc(SC)nnc3-c3ccccc3N2C(C)=O)c1OC", "note": "(stereo unspecified)", "survival": "59% (inactive)"}
{"molecule": "CCN1CCN(c2oc(/C=C/c3cc(OC)c(OC)c(OC)c3)nc2C#N)CC1", "survival": "72% (inactive)"}
{"molecule": "Cc1cccc(-c2cc3nc(-c4ccccc4)cc(=O)n3[nH]2)c1", "survival": "97% (inactive)"}
{"molecule": "O=C(CCn1c(=O)c2cccn2c2ccc(F)cc21)NCCc1ccccc1", "survival": "42% (active)"}
{"molecule": "CSc1ccc(CCNC(=O)C2CCCN(S(=O)(=O)N(C)c3ccc(F)cc3)C2)cc1", "note": "(stereo unspecified)", "survival": "74% (inactive)"}
{"molecule": "COc1ccc2c(CNCc3ccc(C)o3)c(C(=O)O)n(Cc3ccccc3C)c2c1", "survival": "96% (inactive)"}
{"molecule": "Cc1ccc(NC(=O)CSc2nc3c([nH]c4ccccc43)c(=O)n2-c2ccccc2)c(C)c1", "survival": "96% (inactive)"}
{"molecule": "O=C(CSc1nc(=O)[nH]c2c1CCC2)NCc1ccc(Cl)cc1", "survival": "67% (inactive)"}
{"molecule": "CCc1ccc(NC(=O)Cc2c(C(=O)O)c(C)cn2C)cc1", "survival": "87% (inactive)"}
{"molecule": "CCOC(=O)c1c(NC(=O)C2c3ccccc3Oc3ccccc32)sc(C)c1C", "survival": "12% (active)"}
{"molecule": "Cc1ccccc1CN1C(=O)C(O)(c2c[nH]c3ccccc23)c2cc(Cl)ccc21", "note": "(stereo unspecified)", "survival": "-2% (active)"}
{"molecule": "CCOc1ccc(Cn2c(CNS(=O)(=O)c3ccc([N+](=O)[O-])cc3)nc3cccnc32)cc1", "survival": "94% (inactive)"}
{"molecule": "CCOc1ccc2nc(NC(=O)c3cc(=O)c4ccc(C)cc4o3)sc2c1", "survival": "25% (active)"}
{"molecule": "COc1ccccc1Nc1c2c(nc3ccc(NC(=O)/C=C/c4cccc(OC)c4OC)cc13)CCCC2", "survival": "74% (inactive)"}
{"molecule": "CCOC(=O)CSc1nnc(COc2cccc(C)c2)o1", "survival": "42% (active)"}
{"molecule": "CCOc1ccccc1CNC(=O)CC(C)n1ccc(C)n1", "note": "(stereo unspecified)", "survival": "77% (inactive)"}
{"molecule": "CC1CCN(CC(=O)O)CC1", "survival": "99% (inactive)"}
{"molecule": "COc1ccc(CNC(=O)Cn2c(=O)nc(-c3ccccc3F)c3cc(Cl)ccc32)cc1", "survival": "72% (inactive)"}
{"molecule": "CCS(=O)(=O)c1ncc(Cl)c(C(=O)N(Cc2ccccc2)c2ccc(OC)cc2)n1", "survival": "36% (active)"}
{"molecule": "CCn1nc(C)c2c(-c3ccccc3)cc(=O)n(C(C)C(=O)NCCc3ccc(OC)c(OC)c3)c21", "note": "(stereo unspecified)", "survival": "92% (inactive)"}
{"molecule": "COc1ccc(C(=O)Nc2ccccc2C(=O)Nc2ccccn2)cc1", "survival": "94% (inactive)"}
{"molecule": "CCc1nn(CC(=O)NCCCc2ccccc2)c(=O)c2cc3ccccc3n12", "survival": "90% (inactive)"}
{"molecule": "COc1cccc(C(=O)COC(=O)c2cc(-c3cccs3)nc3ccccc23)c1", "survival": "54% (inactive)"}
{"molecule": "COc1ccc(CNC(=O)CCC2N=C3c4ccccc4N=C(SCc4ccc(F)cc4)N3C2=O)cc1", "note": "(stereo unspecified)", "survival": "83% (inactive)"}
{"molecule": "Oc1ccccc1-c1nnc(SCc2ccccc2)o1", "survival": "86% (inactive)"}
{"molecule": "O=C(Cn1cc(SCc2ccccc2Cl)c2ccccc21)N1CCCCCC1", "survival": "74% (inactive)"}
{"molecule": "Cc1ccccc1OCCn1cc(C(=O)C2CCCCC2)c2ccccc21", "survival": "144% (inactive)"}
{"molecule": "CSc1nn(Cc2ccc(F)cc2)c(N)c1S(=O)(=O)c1ccc(Cl)cc1", "survival": "101% (inactive)"}
{"molecule": "Cc1cccc(-c2nnc(SCC(=O)NC3CCCCC3)o2)c1", "survival": "82% (inactive)"}
{"molecule": "CCN(CC)S(=O)(=O)c1ccc2nc(NC(=O)c3ccc(Br)o3)sc2c1", "survival": "87% (inactive)"}
{"molecule": "Cc1cc2c(cc1S(=O)(=O)N(CCN(C)C)Cc1ccccc1)OCC(=O)N2", "survival": "102% (inactive)"}
{"molecule": "Cc1ccc(NC(=O)CSc2nc3nc(C)c(Cc4ccccc4)c(C)n3n2)cc1", "survival": "60% (inactive)"}
{"molecule": "Cc1cccc(CNC(=O)c2ccc(C)c(-n3c(C)nc4cccnc43)c2)c1", "survival": "67% (inactive)"}
{"molecule": "O=C(CSc1oc(-c2ccc(F)cc2)nc1S(=O)(=O)c1ccc(Cl)cc1)c1ccccc1", "survival": "45% (active)"}
{"molecule": "COc1ccc2c(C)cc(SCC(=O)Nc3nsc(-c4ccccc4C)n3)nc2c1", "survival": "35% (active)"}
{"molecule": "Cc1cc(C)c(S(=O)(=O)Nc2ccc3oc4c(c3c2)CCCC4)cc1C", "survival": "55% (inactive)"}
{"molecule": "COc1ccc(-c2nnc(SCC(=O)NCc3ccc(C)cc3)nc2-c2ccc(OC)c(OC)c2)cc1OC", "survival": "76% (inactive)"}
{"molecule": "CC1(C)Cc2[nH]c(=S)c(C#N)cc2CO1", "survival": "88% (inactive)"}
{"molecule": "CCc1ccc(-n2nc3ccc(NC(=O)c4cc(Cl)c(OC)c(Cl)c4)cc3n2)cc1", "survival": "83% (inactive)"}
{"molecule": "COC(=O)c1cccnc1-n1c(=O)c2cccnc2n(CC(=O)Nc2c(C)cc(C)cc2C)c1=O", "survival": "82% (inactive)"}
{"molecule": "CCCS(=O)(=O)N1CCN(Cc2ccc(OC)c(OCC)c2)CC1", "survival": "97% (inactive)"}
{"molecule": "CCc1ccc2occ(CC(=O)Nc3sc4c(c3C(=O)OC)CCC4)c2c1", "survival": "70% (inactive)"}
{"molecule": "CCCCN(CC)C(=O)CCn1c(=O)c2cccn2c2cccnc21", "survival": "70% (inactive)"}
{"molecule": "Cc1cccc(NC(=O)Cn2c(=O)n(CCc3ccccc3)c(=O)c3sc4ccccc4c32)c1", "survival": "105% (inactive)"}
{"molecule": "O=C(CCc1nc2cccnc2n1Cc1ccccc1)NCc1cccc(Cl)c1", "survival": "51% (active)"}
{"molecule": "CC(C)c1ccc(NC(=O)CN2C(=O)CCc3cc(S(=O)(=O)N4CCOCC4)ccc32)cc1", "survival": "87% (inactive)"}
{"molecule": "CC(C)(C)NS(=O)(=O)c1ccc2oc3ccc(S(=O)(=O)NC(C)(C)C)cc3c2c1", "survival": "86% (inactive)"}
